SENP8 block-1: blocks human SENP8 cleavage of Nedd8 substrate | Q96LD8 | recombinant SENP8, Nedd8 substrate fluorescence | inhibition, % at 20 µM | 360,000 compounds, 0.64% hits; in the data active = inhibition mostly above about 40%, no sharp cut-off; inactive = mostly below about 27%
SENP8 block-2: SENP8 protease inhibition | Q96LD8 | inhibition, % at 10 µM | 330,000 compounds, 1.2% hits | purified SENP8, Z-RLRGG-aminoluciferin cleavage, luminescence | AID 2540; in the data active = inhibition above about 50%
SENP7 inh: inhibitors of human SENP7 protease. Q9BQF6. recombinant SENP7, Z-RLRGG-aminoluciferin luminescence, 40 min. inhibition, % at 5 µM. 330,000 compounds, 1.5% hits;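 active = inhibition above about 50% at the single test dose, limit read from the data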;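 note: plate controls were DMSO with enzyme for no effect and no enzyme buffer wells for full effect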
C8 TRAIL sens: caspase-8 TRAIL sensitization | NB7+C8 cells + TRAIL, ATPlite viability luminescence | inhibition (viability loss, TRAIL sensitization), % at 10 µM | 360,000 compounds, 1% hits;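 active = compounds causing at least 50% loss of cell viability in the single-dose screen, relative to plate controls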
PPC-1+TRAIL kill: kills PPC-1 cancer cells in the presence of TRAIL; PPC-1 cells + TRAIL, ATPLite viability luminescence; cell killing (% activity), % at 4 µM or 5 µM; 220,000 compounds, 0.41% hits; AID 1443;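 active = cell killing above 50% in the first pass at 4 µM, then a duplicate retest at 5 µM averaging 50% or more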;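 note: plate controls were cells with TRAIL plus DMSO for no effect and medium-only wells lacking cells for full effect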
SENP6 inh: SENP6 protease inhibition; Q9GZR1; Recombinant SENP6 catalytic domain, aminoluciferin luminescence; inhibition, % at 10 µM; 330,000 compounds, 1.8% hits; AID 2599;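 active = inhibition above about 50% at the single tested dose, limit read from the data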;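 note: plate controls were DMSO wells with enzyme for no effect and DMSO wells lacking enzyme for full effect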
Target sequence (Q9GZR1 628-1112 limits assumed): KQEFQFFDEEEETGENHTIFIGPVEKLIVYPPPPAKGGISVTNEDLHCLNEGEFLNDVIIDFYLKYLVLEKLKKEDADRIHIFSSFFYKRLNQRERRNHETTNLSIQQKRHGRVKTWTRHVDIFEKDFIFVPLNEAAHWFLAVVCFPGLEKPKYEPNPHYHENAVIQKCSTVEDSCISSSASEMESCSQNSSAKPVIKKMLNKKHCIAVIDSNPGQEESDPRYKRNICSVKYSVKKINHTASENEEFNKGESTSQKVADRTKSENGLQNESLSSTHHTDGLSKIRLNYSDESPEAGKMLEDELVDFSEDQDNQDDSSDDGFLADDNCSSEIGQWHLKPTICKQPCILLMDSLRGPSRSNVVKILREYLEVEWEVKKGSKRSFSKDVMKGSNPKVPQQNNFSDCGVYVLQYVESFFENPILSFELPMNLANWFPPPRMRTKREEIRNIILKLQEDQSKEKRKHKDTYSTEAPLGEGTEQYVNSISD
SENP8 conf-1: confirmation of human SENP8 protease inhibitors | shares compounds with SENP7 inh | Recombinant SENP8, Z-RLRGG-aminoluciferin luminescence, 60 min | inhibition, % at 12.5 µM | 6,200 compounds, 40% hits | AID 488912;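 active = mean inhibition across replicates above about 50%, limit read from the data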
SENP6 conf: human SENP6 inhibition, confirmed | shares compounds with SENP7 inh | recombinant SENP6, Z-RLRGG-aminoluciferin luminescence | inhibition, % at 12.5 µM | 6,200 compounds, 58% hits
SENP7 confirm: confirmation of human SENP7 protease inhibitors; shares compounds with SENP7 inh; recombinant SENP7, Z-RLRGG-aminoluciferin luminescence, 40 min; inhibition, % at 12.5 µM; 6,200 compounds, 69% hits; AID 488917
Casp3 select: inhibits human caspase-3 in SENP selectivity test | shares compounds with SENP7 inh | purified caspase-3, Z-DEVD-aminoluciferin luminescence, 60 min | inhibition, % at 12.5 µM | 6,200 compounds, 60% hits;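 active = mean inhibition above about 50%, limit read from the data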;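 note: plate controls were enzyme with DMSO for no effect and wells without caspase-3 for full effect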
Target sequence (P42574 28-227 limits assumed): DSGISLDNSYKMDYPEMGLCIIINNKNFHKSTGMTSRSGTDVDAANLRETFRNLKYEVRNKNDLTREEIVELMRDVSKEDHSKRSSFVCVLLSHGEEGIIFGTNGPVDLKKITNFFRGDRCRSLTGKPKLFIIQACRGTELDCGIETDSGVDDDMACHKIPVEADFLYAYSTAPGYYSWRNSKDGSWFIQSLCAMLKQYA
Luc interf: luminescence interference (SENP counter-screen); shares compounds with SENP7 inh; Pre-incubated SENP8/Z-RLRGG-aminoluciferin, luciferase luminescence interference; inhibition, % at 12.5 µM; 6,200 compounds, 39% hits;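 active = mean inhibition above about 50% when retested at one dose, limit read from the data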;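 note: plate controls were DMSO wells with completed reaction for no effect and substrate without enzyme for full effect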
SENP8 conf-2: confirmation of human SENP8 protease inhibitors | shares compounds with SENP8 block-1 | inhibition, % at 25 µM | purified SENP8, Nedd8-AMC/pro-Nedd8 cleavage fluorescence, 30 min | AID 624319 | 1,400 compounds, 15% hits; in the data active = inhibition mostly above about 39%, no sharp cut-off; inactive = mostly below about 34%
* hit, by the source's call; nt = no result given; ! = not confirmed by another sample. Sampled rows, rich in hits. Any-hit rate of the full collection: about 3%.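 Rule for the calls, unless noted: active = mean inhibition above about 50% in the one-dose retest (limit read from the data); inactive = the rest.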

SMILES	SENP8 block-1	SENP8 block-2	SENP7 inh	C8 TRAIL sens	PPC-1+TRAIL kill	SENP6 inh	SENP8 conf-1	SENP6 conf	SENP7 confirm	Casp3 select	Luc interf	SENP8 conf-2
CN(C)Cc1c[nH]c2ccccc12	40.7*	-0.9	-5.8	-4.9	nt	-1.6	nt	nt	nt	nt	nt	2.2
COc1cc(CN2CC=C(c3ccc(F)cc3)CC2)cc(OC)c1	15.1	-11.3	-9.8	2.4	nt	-10.6	nt	nt	nt	nt	nt	nt
COc1ccc(/C=C/C2=CCN(C)CC2)cc1	-13.4	-1.6	-1.7	-3.2	14.5	10.7	nt	nt	nt	nt	nt	nt
Nc1nonc1C(=O)N/N=C/c1ccc([N+](=O)[O-])o1	34.0	9.0	3.5	36.1	21.9	13.4	nt	nt	nt	nt	nt	nt
COCCNC(=O)c1c(NC(=O)c2ccc(Br)o2)n(Cc2ccccc2)c2nc3ccccc3nc12	-289.9	82.2*	41.7	14.7	13.4	82.8*	4.8	37.7	17.1	4.2	2.6	nt
Cc1cccc(N=C2c3cc([N+](=O)[O-])ccc3-c3c2cc([N+](=O)[O-])cc3[N+](=O)[O-])c1	94.2*	nt	nt	28.8	nt	nt	nt	nt	nt	nt	nt	23.3
CN1/C(=C\C=C2C(=O)NC(=O)NC2=O)C(C)(C)c2ccccc21	21.6	-4.9	0.9	-4.3	1.2	-22.5	nt	nt	nt	nt	nt	nt
C=CCc1ccc(OC)cc1	49.8*	-10.4	1.9	-1.2	nt	-2.8	nt	nt	nt	nt	nt	-4.9
COc1ccc(N/N=C/c2c(O)n(-c3cccc(C)c3)c(=O)[nH]c2=O)cc1	0.9	-2.8	-1.2	1.6	20.2	-7.3	nt	nt	nt	nt	nt	nt
Nc1c([N+](=O)[O-])cc(F)c(N2CCNCC2)c1Br	43.7*	-1.7	0.1	7.5	27.4	-8.7	nt	nt	nt	nt	nt	6.8
CN(C)/C=C/C(=O)C(Cl)(Cl)Cl	3.2	0.6	-2.3	4.2	6.6	-2.9	nt	nt	nt	nt	nt	nt
COc1ccc(NC(=O)N2C[C@@H]3C[C@@H](C2)c2cccc(=O)n2C3)cc1	33.8	1.7	-1.7	-3.9	nt	-0.4	nt	nt	nt	nt	nt	nt
O=[N+]([O-])c1ccc(N2CCCC2)c2ccncc12	52.8*	18.2	46.7	-2.0	14.2	59.6*	7.3	10.4	14.1	9.0	6.4	20.4
COc1ccc(C(=O)O)cc1OC	44.6*	nt	nt	-9.0	nt	nt	nt	nt	nt	nt	nt	14.2
O=[N+]([O-])c1ccccc1CN1CC=C(c2ccc(F)cc2)CC1	44.2*	-1.5	-6.3	-3.7	nt	7.3	nt	nt	nt	nt	nt	12.0
O=C1NC(=O)C(Nc2ccc(Cl)c(Cl)c2)C(=O)N1	65.2*	nt	nt	-13.6	nt	nt	nt	nt	nt	nt	nt	75.8*
[N-]=[N+]=NCc1cn2cccnc2n1	-446.7	-4.5	1.3	-2.5	29.7	-11.9	nt	nt	nt	nt	nt	nt
Cc1nc2cc(C(F)(F)F)ccc2n1C1CCN(Cc2nnnn2Cc2cccs2)CC1	-9.7	-4.7	0.2	22.9	-4.8	-6.4	nt	nt	nt	nt	nt	nt
O=[N+]([O-])c1cccc(CN2CC=C(c3ccc(F)cc3)CC2)c1	18.0	-4.9	-6.3	0.7	nt	1.3	nt	nt	nt	nt	nt	nt
O=C(Nc1ccccc1)c1c(O)[nH]c(=S)[nH]c1=O	-2.7	51.8*	61.4*	-12.0	nt	63.3*	61.6*	54.2*	88.4*	81.9*	59.6*	nt
Cc1ccc(-c2cc(-c3ccc(C)cc3)[n+](-c3ccc(C(=O)O)cc3)c(-c3ccc(C)cc3)c2)cc1	-475.0	2.5	3.1	3.8	nt	-4.1	nt	nt	nt	nt	nt	nt
C[C@]12CCC3C(CC[C@H]4C[C@@H](O)CC[C@]34C)C1CC[C@@H]2OC(=O)[C@H](N)CCCCN (stereo not given in full)	23.0	-14.8	-0.4	5.3	nt	-15.5	nt	nt	nt	nt	nt	nt
CN1CCN(c2ccc([N+](=O)[O-])cc2Cl)CC1	18.3	2.3	7.7	-16.5	-4.2	14.6	nt	nt	nt	nt	nt	nt
Cc1ccccc1-n1c(O)c(/C=N/NC(=O)c2ccccc2O)c(=O)[nH]c1=S	-311.7	18.7	1.0	9.8	1.5	4.4	nt	nt	nt	nt	nt	nt
CCCCCn1c(N)c(C(=O)NCCN2CCOCC2)c2nc3ccccc3nc21	-490.1	8.8	2.9	11.7	11.6	11.4	nt	nt	nt	nt	nt	nt
SMILES	SENP8 block-1	SENP8 block-2	SENP7 inh	C8 TRAIL sens	PPC-1+TRAIL kill	SENP6 inh	SENP8 conf-1	SENP6 conf	SENP7 confirm	Casp3 select	Luc interf	SENP8 conf-2
CN1CCN(c2ccc([N+](=O)[O-])c(N3CCCCC3)c2)CC1	21.9	6.1	-3.7	2.4	20.8	-2.3	nt	nt	nt	nt	nt	nt
COc1ccc(C(CC(=O)N2CCC3(CC2)OCCO3)NS(=O)(=O)c2ccc(C)cc2)cc1 (stereo not given)	12.0	-2.7	-3.8	-2.5	-0.5	-9.6	nt	nt	nt	nt	nt	nt
Cn1c(=O)[nH]c2nncnc2c1=O	77.5*	6.4	17.8	6.5	nt	10.6	nt	nt	nt	nt	nt	89.6*
COc1cc(C(c2c(C)[nH]n(-c3ccccc3)c2=O)c2c(C)[nH]n(-c3ccccc3)c2=O)cc(OC)c1OC	80.5*	30.8	64.4*	-4.7	nt	58.5*	20.9	47.9	18.4	-2.1	-3.0	nt
CN(C)CCSCc1nnc2n1-c1ccc(Cl)cc1C(c1ccccc1Cl)=NC2	17.0	0.6	-0.5	-1.5	nt	6.7	nt	nt	nt	nt	nt	nt
COc1ccc(Cc2nccc3cc(OC)c(OC)cc23)cc1OC	55.4*	27.0	45.3	15.1	31.7	63.9*	4.9	22.8	2.2	-1.8	-11.2	nt
O=[N+]([O-])c1ccc(NC2CCN(Cc3ccccc3)CC2)c2ccncc12	40.2*	28.5	38.6	-1.1	nt	65.5*	3.4	2.1	12.5	9.5	2.7	18.4
COc1cc2c(cc1OC)-c1c(OC)c(OC)cc3c1C(C2)N(C)CC3 (stereo not given)	-136.3	57.9*	55.3*	3.9	-0.5	82.3*	-2.5	73.1*	30.3	23.8	-2.7	nt
Cc1cccc(N=Nc2ccc(N(C)C)cc2)c1	16.2	84.3*	87.1*	29.1	nt	90.2*	-24.4	82.7*	18.6	20.4	19.5	nt
CC(C)[C@H](NC(=O)N1C[C@H]2C[C@@H](C1)c1cccc(=O)n1C2)C(=O)Nc1ccccc1F	47.1*	-1.3	-3.2	0.3	nt	-7.7	nt	nt	nt	nt	nt	12.6
CCN(CC)C(=O)c1ccc(NC(=O)c2cccc(F)c2)cc1	11.6	34.8	64.7*	11.6	20.0	61.5*	56.9*	53.7*	83.3*	82.1*	53.0*	nt
CCn1c(O)c(N=Nc2ccc(S(=O)(=O)N3CCOCC3)cc2)c(=O)n(CC)c1=S	40.1*	-4.8	7.5	15.6	-2.2	-14.8	nt	nt	nt	nt	nt	19.4
CC(=O)O[C@@]12CO[C@@H]1C[C@H](O)[C@@]1(C)C(=O)[C@H](O)C3=C(C)[C@@H](O)C[C@@](O)([C@@H](OC(=O)c4ccccc4)C12)C3(C)C (stereo not given in full)	58.1*	2.0	-1.7	21.8	nt	3.2	nt	nt	nt	nt	nt	19.9
COc1ccc2c(c1)NP(=S)(c1ccccc1)N2C (stereo not given)	54.3*	nt	nt	1.9	nt	nt	nt	nt	nt	nt	nt	28.3
CN1CC[C@@]2(C)c3cc(O)ccc3N(C)[C@@H]12	44.2*!	nt	nt	10.7	nt	nt	nt	nt	nt	nt	nt	61.8*

High-throughput results as filed in PubChem BioAssay.
